System: LXRb homodimer (NR concentration 270 nM)
Assay: PBM binding z-score (relative to random genomic background probes); higher = stronger binding; sequences stand for … in GC…GCGATTGACAGCGTAGAATGAAGG
How it was run: (§1)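 Probes were double-stranded and carried 34-nt variable regions with direct-repeat seeds, single-nucleotide variants, half-site ablations and random human genomic background sequences, printed on custom Agilent 4×180K protein-binding microarrays. Arrays were incubated 1 h with ligand-free nuclear receptor dimers in PBS pH 7.4, 2% milk, 0.02% Triton X-100, 1 mM DTT, 0.2 mg/mL BSA and 0.4 mg/ml salmon testes DNA. Antibodies against each partner (one per run) detected binding, and scanned fluorescence was regression-normalized. Binding z-scores use the random background probes as reference.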

| Sequence | PBM binding z-score |
| --- | --- |
| TCTTGTAGATCAAGCAGGCTAAGAAAGCCTGAGT | -0.474 |
| ACTAGCAGACCAAGGGTCACTCAAGATTAGTCCG | -0.191 |
| GCGACTGGGGCAAAGCCGGTTACCATAAGGTTGG | -1.01 |
| ATATGTAGGGTATCGGGTCATTCAGTTTGCGCAT | 1.84 |
| CGTCCAAGGTTATAGGAGGTCAGTGAAGACAGAT | 0.402 |
| ACTATTAGTTGAGACGAAGGCAACCGATAGGTTG | 0.221 |
| CCGACTGGGGCAGAAGGTTACCATAAGCCAGCCC | -1.21 |
| TCATATAGCTAAACAGGTGAAAGTCCGTAAGTTA | -0.588 |
| CGAACTAGGTCGGAACAGGACAGTGAAGGATGAT | -1 |
| TAGCCTAGGTCATTGGGCCAGTATCGTACGCATC | 0.185 |
| TCTCGGAGGACACGAAGGGCAGAGCTTTCCAGAG | -1.26 |
| TCTGCTAGGTCAGTTGGTCAGTTAACGAGCTGCC | 0.405 |
| ACTAGCAGGCCAAGGGTCACTTAAGATTAGTCCG | -0.323 |
| CCTCGGGGGACAGAAGGTCAGAGCTGTCCGCTTT | 2.95 |
| GCTCGGATGACAAGGTCAGAGCTTTGTCCGTAGA | -1.32 |
| CCTACTGGGCCACCAGGTCATTGATATCAACGTT | -0.0133 |
| TGAATGAGGTTAAAGAACAGGGAACGTGGCGTCG | 0.39 |
| GCGACTGGGGCATCAGCAGGTTACGATAACTTAA | -0.638 |
| TAGCCTAGGTCATTCAGGAGCCAGTATAGAAAGC | 0.687 |
| ACTGACAGGTGAGTGAAGGTAACTCAGCTGGACG | -0.767 |

| Sequence | PBM binding z-score |
| --- | --- |
| AATACAGGGTCATCGTAGGCCAGAGGACGCACAG | 1.25 |
| CGAACTGGGTCATTGACAGGACAGTGAATAGTAA | -0.438 |
| GCTTACGAGTCAAAGGTTATAGCATGAATAGAAT | -0.261 |
| CCTAGTTGGTCCGGAGGTCACACACCGGATATGA | 0.577 |
| TAGCCTAGGTCATGCAGGCCAGTATAGTGTCGGC | -0.186 |
| TAGCATAGGTCATGGGCCAGTATACCACGCGAAC | 0.148 |
| TCATACAGGTAAAAGGTGAAAGTCGGTGTGGTAA | 0.661 |
| TCAAGCAGGCCAGAGGGTCACTCAAGAGGTACGG | -1 |
| CTACCAAGGTGAACAAGGTCGTCGATTACTATTC | -0.568 |
| TCTGCTAGGTCAACGAGGGTCAGCTAATCTGCTA | 0.26 |
| TCTTGTGGATCAGCAGGTTAAGAAAGCTGGCCAA | -0.411 |
| CCTACTGGACCATTCAGAGGTCATTGATCATATG | 1.41 |
| ATCGAAAGATCGACGAGGTGAGTATACACCGTTT | -0.329 |
| CCAGACAGGTGAGAAGGTAAGTCAGCCTCGATTA | -0.265 |
| GTGACTGGGGCAAAGCAGGTTACCATAAGGTTGG | -0.272 |
| GCTAGCAGGCCATTTGGGTCACTGAATGACGGGC | -0.763 |
| TCATATAGGTAAATGCTAGGTAAAAGTCCGATCT | 0.06 |
| ACAGACAGGTGATGAAGGGAACTCAGGCTATCAT | -0.495 |
| GCTAGTTGGTCAGTAAAAGGTCACACCCCGGTCG | 0.781 |
| ACTATTTGTTGACTTAGGGCAACCGATACGACGC | 1.56 |

System: PPARa:RXRa (NR concentration 270 nM, RXRa partner concentration 90 nM)
Assay: as above
How it was run: as §1

| Sequence | PBM binding z-score |
| --- | --- |
| TCTTGTAGATCAAGCAGGCTAAGAAAGCCTGAGT | 0.113 |
| ACTAGCAGACCAAGGGTCACTCAAGATTAGTCCG | 3.74 |
| GCGACTGGGGCAAAGCCGGTTACCATAAGGTTGG | 0.472 |
| ATATGTAGGGTATCGGGTCATTCAGTTTGCGCAT | 4.3 |
| CGTCCAAGGTTATAGGAGGTCAGTGAAGACAGAT | 3.39 |
| ACTATTAGTTGAGACGAAGGCAACCGATAGGTTG | -0.644 |
| CCGACTGGGGCAGAAGGTTACCATAAGCCAGCCC | 1.43 |
| TCATATAGCTAAACAGGTGAAAGTCCGTAAGTTA | 1.08 |
| CGAACTAGGTCGGAACAGGACAGTGAAGGATGAT | 0.71 |
| TAGCCTAGGTCATTGGGCCAGTATCGTACGCATC | 3.85 |
| TCTCGGAGGACACGAAGGGCAGAGCTTTCCAGAG | -0.128 |
| TCTGCTAGGTCAGTTGGTCAGTTAACGAGCTGCC | 1.37 |
| ACTAGCAGGCCAAGGGTCACTTAAGATTAGTCCG | 4.28 |
| CCTCGGGGGACAGAAGGTCAGAGCTGTCCGCTTT | 3.5 |
| GCTCGGATGACAAGGTCAGAGCTTTGTCCGTAGA | 1.93 |
| CCTACTGGGCCACCAGGTCATTGATATCAACGTT | 3.16 |
| TGAATGAGGTTAAAGAACAGGGAACGTGGCGTCG | 3.38 |
| GCGACTGGGGCATCAGCAGGTTACGATAACTTAA | 1.38 |
| TAGCCTAGGTCATTCAGGAGCCAGTATAGAAAGC | 3.57 |
| ACTGACAGGTGAGTGAAGGTAACTCAGCTGGACG | 0.153 |

| Sequence | PBM binding z-score |
| --- | --- |
| AATACAGGGTCATCGTAGGCCAGAGGACGCACAG | 5.96 |
| CGAACTGGGTCATTGACAGGACAGTGAATAGTAA | 4.39 |
| GCTTACGAGTCAAAGGTTATAGCATGAATAGAAT | 4.52 |
| CCTAGTTGGTCCGGAGGTCACACACCGGATATGA | 3.61 |
| TAGCCTAGGTCATGCAGGCCAGTATAGTGTCGGC | 3.38 |
| TAGCATAGGTCATGGGCCAGTATACCACGCGAAC | 5.98 |
| TCATACAGGTAAAAGGTGAAAGTCGGTGTGGTAA | 4.39 |
| TCAAGCAGGCCAGAGGGTCACTCAAGAGGTACGG | 2.59 |
| CTACCAAGGTGAACAAGGTCGTCGATTACTATTC | 2.77 |
| TCTGCTAGGTCAACGAGGGTCAGCTAATCTGCTA | 4.27 |
| TCTTGTGGATCAGCAGGTTAAGAAAGCTGGCCAA | 0.761 |
| CCTACTGGACCATTCAGAGGTCATTGATCATATG | 3.7 |
| ATCGAAAGATCGACGAGGTGAGTATACACCGTTT | 0.0246 |
| CCAGACAGGTGAGAAGGTAAGTCAGCCTCGATTA | 0.66 |
| GTGACTGGGGCAAAGCAGGTTACCATAAGGTTGG | 2.5 |
| GCTAGCAGGCCATTTGGGTCACTGAATGACGGGC | 1.33 |
| TCATATAGGTAAATGCTAGGTAAAAGTCCGATCT | 1.36 |
| ACAGACAGGTGATGAAGGGAACTCAGGCTATCAT | -0.115 |
| GCTAGTTGGTCAGTAAAAGGTCACACCCCGGTCG | 4.19 |
| ACTATTTGTTGACTTAGGGCAACCGATACGACGC | 0.197 |

Reference: the supplement of paper PMC6555819
